In all, about 190,000 compounds went through this assay and about 3,500 (1.8%) were called active.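 The calls were made as follows: active = inhibition above a set limit, 3 SD over mean compound inhibition (cut at about 8.4% in these data); inactive = the rest.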 The list comes from a sample in which actives are over-represented; it also holds similar structures and randomly drawn compounds.
assay: RAM signaling blockers in budding yeast – dse1pr::URA3 reporter, 5-FOA selection, primary screen (AID 868);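 also: 0% = DMSO-only wells with no growth and 100% = 10 µM 1-NA-PP1 full growth; inhibition rescues growth on 5-FOA so higher OD means more RAM inhibition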; settings: S. cerevisiae dse1pr::URA3 reporter, 5-FOA growth OD615, 2 d; at 50 µM; hits give high values; analog-sensitive cbk1-as2 kinase mutant strain

inhibition, active:
COc1ccc(C(=O)/C=C/c2ccc(OC3CSC3)cc2)cc1 9.21%
O=C(Nc1ccc(Sc2ccc(Br)cc2)cc1)c1ccco1 9.42%
O=[N+]([O-])c1ccc2oc(-c3cccc(O)c3)nc2c1 13.2%
COc1ccc(-c2cc(C(F)(F)F)nc(SCCC(=O)NCc3ccco3)n2)cc1 8.41%
O=C(NNC(=O)c1cc2c(s1)CCCC2)c1ccccc1 9.1%
Cc1cc2ccccc2n1CCNC(=O)COc1ccc2ccccc2c1 11.6%
Cc1ccc(Cl)cc1N1CCN(C(=O)c2cccc3c(=O)c(C)c(-c4ccccc4)oc23)CC1 8.43%
COc1ccc(-c2noc(CN(C)S(=O)(=O)c3ccc(C)cc3)n2)cc1 9.12%
Clc1ccccc1CSc1nnc(-c2ccco2)c(-c2ccco2)n1 16%
CN(C)S(=O)(=O)c1cccc(NC(=O)COC(=O)C2(c3ccccc3F)CCCC2)c1 15.4%
Cc1ccc(NC(=S)NC(=O)c2ccc(-c3ccccc3)cc2)c(C)c1 8.7%
COc1ccc(C(=O)NC(=S)Nc2ccc(N3CCCC3)cc2)cc1OC 12.4%
O=C(COC(=O)/C=C/c1nc2ccccc2s1)Nc1ccccc1Oc1ccccc1 14.3%
Cc1ccc(C(=O)/C=C/c2c(C)nn(-c3ccccc3)c2Cl)cc1 14.1%
NS(=O)(=O)c1ccc(NC(=S)NC(=O)c2cccc(Br)c2)cc1 15.5%
COc1ccc(/C=C2\CCCC3C2=NN(C(=O)c2scnc2C)C3c2ccc(OC)cc2)cc1 (stereo not given) 8.89%
O=C(Nc1ccn(Cc2ccccc2F)n1)c1ccc(COc2ccc(Cl)cc2Cl)o1 9.18%
O=C(COC(=O)CCCNC(=O)c1ccc(Cl)cc1)Nc1cc(Cl)ccc1Cl 14.2%
COc1ccc(-c2nnc(SC(=O)N3c4ccccc4Sc4ccccc43)o2)cc1 8.49%

inhibition, inactive:
COc1cc(C(=O)NNC(=O)c2ccc(S(=O)(=O)N3CCCCC3)cc2)cc(OC)c1OC 3.63%
CCN(C(=O)CSc1nc2ccccc2n1CC)C1CCS(=O)(=O)C1 (stereo not given) 0.65%
CCCCS(=O)c1snnc1C (stereo not given) -0.12%
C=C(C)C1CC=C(C)/C(=N/NC(=O)CCCNc2cccc(C)c2)C1 (stereo not given) 0.96%
CCc1ccccc1NC(=S)N(CCN1CCCCCC1)Cc1ccco1 -0.63%
NS(=O)(=O)c1ccc(NC(=S)NC(=O)c2cccnc2)cc1 0.14%
COc1ccc2[nH]c(C)c(CCN(Cc3cccs3)C(=S)Nc3ccccc3OC)c2c1 2.4%
CC(=O)Nc1ccc(Sc2ccccc2C(=O)N2CCCC2)cn1 1.82%
O=C(c1ccc(Cl)c([N+](=O)[O-])c1)N1CCN(c2ccccc2)CC1 -1.05%
O=C(COC(=O)CSc1nnc(-c2ccc(Cl)cc2)o1)Nc1cc(Cl)cc(Cl)c1 2.39%
CC(C)(C)c1ccc(/C=C2\SC(=O)N=C2N)cc1 3.69%
CCCN(CCC)C(=S)Nc1cc(C(=O)OC)ccc1C(=O)OC -0.65%
Cc1ccsc1C1C(C#N)=C(N)OC2=C1C(=O)CC(C)(C)C2 (stereo not given) 1.24%
Cc1ccc(NC(=O)Cn2cccc2C2=NC(c3ccccc3)CO2)c(C)c1 (stereo not given) 0.92%
COc1ccc(CCNC(=O)C(=O)NCc2ccccc2C)cc1OC 0.77%
CCOC(=O)C1=C(C)N=c2s/c(=C\C(=O)OC)c(=O)n2C1c1ccc(OC)cc1 (stereo not given) 2.7%
COc1cc(CN(C)Cc2nc3cc(C(F)(F)F)ccc3c(=O)[nH]2)ccc1OC(F)F 2.67%
CCOC(=O)Cc1ncccc1C(=O)Nc1ccc(OC(F)(F)F)cc1 -0.27%
Cc1cc(C)cc(NC(=O)CSc2ccccc2)c1 1.47%
COC(=O)c1ccc(NCC(=O)c2ccccc2)cc1 0.14%
CCN(CC)S(=O)(=O)c1ccc(N(C)CCc2ccc(OC)c(OC)c2)nc1 1.33%
O=c1cnnc(Nc2ccccc2F)[nH]1 0.79%
Cn1c(=O)c2c(ncn2CC(=O)N/N=C/c2cn[nH]c2-c2ccc(F)cc2)n(C)c1=O 1.49%
COc1ccc(C2OCC3(CO2)SC(=O)NC3=O)cc1OC (stereo not given) 0.64%
CCCCNC(=O)CSc1nc2ccc(NC(=O)CSc3nnc(COc4ccccc4C)n3C)cc2s1 6.51%
CCC1CCCCN1CCCNC(=O)c1cc2c(Cl)nc3ccccc3c2s1 (stereo not given) 1.99%
Cc1cc(Cl)ccc1OCCCC(=O)NCc1ccccn1 -1.48%
Cc1[nH][nH]c(=O)c1N=Nc1ccccc1 2.99%
CCC1=C/C(=C\c2ccc3c(c2)OCO3)C(=O)S1 5.39%
CC1=C(C)CC(C(=O)NC(C)CCc2ccccc2)C(C(=O)O)C1 (stereo not given) 0.85%
O=C(/C=C/c1ccccc1)c1ccccc1O -0.67%
CCCCCOc1ccc(CSC2=NCCN2)cc1[N+](=O)[O-] -0.98%
COCc1c(C(=O)OCc2c(C)noc2C)oc2ccccc12 0.88%
CC1Cc2ccccc2N1C(=O)c1cc2sccc2n1Cc1ccccc1 (stereo not given) 2.9%
C#CCOCCOCCOCCNc1nc(N2CCN(C(=O)[C@H](C(C)C)n3cc(CCO)nn3)CC2)nc(N2CCN(C(=O)[C@H](C(C)C)n3cc(CCO)nn3)CC2)n1 1.36%
N#Cc1nc(Cc2ccccc2)oc1NCCc1ccccc1 2.28%
CC1=C(C(=O)Nc2ccccc2)C(c2ccco2)C(C#N)=C(SCC(N)=O)N1 (stereo not given) -0.14%
CN(CCc1cnn(C)c1)Cc1cn(C)nc1-c1ccccc1F 0.12%
C=CCn1c(SCn2nnc3ccccc3c2=O)nnc1-c1ccc(Cl)cc1 1.52%
Cc1ccc(-c2csc3nnc(SCC(=O)NCc4ccco4)n23)cc1 0.13%
COc1ccc(Cl)cc1C(=O)NNC(=S)NC1CCCC1 0%
COc1cccc(C(=O)Nc2cc3c(cc2Br)OCCCO3)c1 1.75%
Cc1cc(C)c2c(-n3cccc3)c(NC(=O)OCc3ccccc3)sc2n1 5.58%
CCOc1cc(/C=N/O)ccc1OCc1ccccc1F 0.13%
CCN(CC)Cc1nc2sc(C)c(C)c2c(=O)[nH]1 2.28%
Cc1ccccc1CSCCNC(=O)c1ccc(Cl)c(S(=O)(=O)N2CCOCC2)c1 7.41%
COc1ccc(-n2nc3c(c2NC(=O)Cc2cccc(C)c2)CS(=O)C3)cc1 (stereo not given) 0.7%
COc1ccc(NC(=O)Cn2c(=O)n(Cc3ccco3)c(=O)c3ccccc32)cc1 2.68%
COc1ccc(S(=O)(=O)Nc2cccnc2)c(Cl)c1Cl 2.49%
C/C(CC(=O)N1CCN(C=O)CC1)=N\NC(=O)c1ccc(Br)cc1 2.35%
N/C(=N/O)c1cccn1Cc1ccccc1[N+](=O)[O-] 0.13%
CCCCN1C(=O)c2ccc(C(=O)Nc3ccc(S(=O)(=O)N(C)C)cc3)cc2C1=O 3.73%
S=C(NCc1ccc(Cl)cc1)NC12CC3CC(CC(C3)C1)C2 5.19%
Cc1ccc(C(=O)NC(=S)Nc2ccc(N3CCOCC3)cc2)cc1 0.79%
COc1cc(N2C(=O)c3ccccc3C2=O)c(Cl)cc1C(=O)OCC(=O)N1CCOCC1 0.61%
CCN1CCN(C(=O)c2ccc(CN(c3ccc(C)c(C)c3)S(C)(=O)=O)cc2)CC1 0.38%
COc1ccc([N+](=O)[O-])cc1NC(=O)CCc1ccccc1 0.95%
CCC(C(=O)OCC(=O)Nc1ccccc1-c1ccccc1)c1ccccc1 (stereo not given) 6.39%
Cc1cc(NS(=O)(=O)c2ccccc2)no1 1.83%
Fc1ccc(-c2nnc(CSc3nnc(-c4ccc5c(c4)OCO5)o3)o2)cc1 3.54%
C/C(N)=C(/C#N)C(=O)COC(=O)c1cc(-c2cccc(Br)c2)nc2ccccc12 4.74%
O=C(COC(=O)c1ccccc1C(=O)N1CCN(c2ccccc2)CC1)NCc1ccccc1 1.15%
Cc1ccccc1-c1nc(CS(=O)(=O)CC(=O)N2CCc3ccccc3C2)c(C)o1 3.54%
O=C(NN1C(=O)C2C3C=CC(O3)C2C1=O)c1ccncc1 (stereo not given) 2.74%
CNS(=O)(=O)c1ccc(NC(=O)C2CC(=O)N(c3ccc(Cl)cc3)C2)cc1 (stereo not given) 4.28%
COc1ccc2nc(Nc3nc(-c4cc5ccccc5oc4=O)cs3)sc2c1 3.98%
CCOC(=O)CSc1nc2c(c(=O)n(C)c(=O)n2C)n1Cc1ccccc1F 5.16%
COc1ccc(C2CC(c3cccs3)=NN2C(=O)CSc2nnc(N)s2)cc1OC (stereo not given) 1.88%
CN(CC(=O)N1CCN(c2ccccc2)CC1)S(=O)(=O)c1cccs1 1.71%
Cc1ccnc(NS(=O)(=O)c2ccc(NC(=O)c3ccc(S(=O)(=O)N(C)C)cc3)cc2)n1 -0.41%
CCn1c(COc2ccccc2)nnc1SCC(=O)NCc1ccco1 0.66%
Nc1cc(C(F)(F)F)ccc1N1CCOCC1 2.42%
Cc1ccc(C(=O)NCCNS(=O)(=O)c2ccccc2)cc1 0.27%
O=C(CSc1ccccc1)Nc1ccc(NC(=O)c2ccco2)cc1 3.77%
O=C(C(=O)N1CCc2ccccc2C1)N1CCc2ccccc2C1 -0.82%
COc1ccc(C2=CC(c3cccc(OC)c3)n3nnnc3N2)cc1 (stereo not given) 5.23%

Source: PubChem BioAssay AID868 (SRMLSC, 2007)
